{"source": "PubChem BioAssay AID651965", "about": "(National Center for Advancing Translational Sciences (NCATS), 2013)", "note": "Out of some 340,000 compounds screened, about 6,400 (1.9%) were called active. Roughly 4% stayed inconclusive and do not appear here. This is one part of a sample in which actives are shown more often than they occur. The call rests on the fitted dose curve; in most records, active means well fitted falling curve with a large enough effect; inconclusive means small, poorly fitted or top-dose-only effect; inactive means no such curve, though single readings can be large or run the other way. Potency means the concentration at half of the fitted maximal effect.", "data": [{"target": "ATP-dependent Clp protease proteolytic subunit (Bacillus subtilis (strain 168)) (UniProt P80244)", "sequence (P80244 whole entry, looked up)": "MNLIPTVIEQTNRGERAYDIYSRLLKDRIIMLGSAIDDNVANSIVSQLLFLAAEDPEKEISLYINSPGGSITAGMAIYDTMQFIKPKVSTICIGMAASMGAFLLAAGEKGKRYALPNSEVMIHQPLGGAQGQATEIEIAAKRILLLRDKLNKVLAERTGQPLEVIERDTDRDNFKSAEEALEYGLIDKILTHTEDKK", "experiment": "qHTS Assay for Activators of ClpP; further: the source files actives as falling curves though it sought activators and does not explain the sign; nearly all actives have a fitted effect of over 65% in size", "details": "purified B. subtilis ClpP, FRET peptide cleavage, 20 min; series mostly up to 57.5 µM; activity change, negative = active: at the top concentration", "summary_of_the_method": "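FRET quenching reversal measured ClpP activation: 10 microg/mL B. subtilis ClpP at pH 8 with the FRET-FV decapeptide, read at 430 nm after 320 nm excitation. The 20-min minus 0-min signal was scaled between DMSO/no-enzyme wells and ADEP (5.8 microM final).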", "values": [{"smiles": "CCOC(=O)C1CCCN(C(=O)c2cccc3ccccc23)CC1", "note": "(centres undefined)", "activity change, negative = active": "0.267% (inactive)"}, {"smiles": "CCCNC(=O)C1(C)CCCN(C(=O)c2cccc(OC(C)=O)c2C)C1", "note": "(centres undefined)", "activity change, negative = active": "-0.0684% (inactive)"}, {"smiles": "O=C(Nc1ccccc1-c1nnn(CC(=O)N2CCCc3ccccc32)n1)c1cccc(Cl)c1", "Potency": "20 µM (active)"}, {"smiles": "COc1cccc(NC(=O)Nc2ccc(F)cc2)c1", "activity change, negative = active": "-0.16% (inactive)"}, {"smiles": "CCOC(=O)c1cc(C(C)C)sc1NC(=O)COC(=O)c1nccnc1N", "Potency": "20 µM (active)"}, {"smiles": "CCc1nc2ccc(C(=O)N3CCN(S(=O)(=O)CC)CC3)cn2c1N(C=O)CCC(C)C", "activity change, negative = active": "-1.82% (inactive)"}, {"smiles": "Nc1nc2ncccn2c1-c1ccccc1", "activity change, negative = active": "-16.1% (inactive)"}, {"smiles": "CC(=O)Nc1cccc(Nc2ccc(C#N)cc2)c1", "activity change, negative = active": "-22.8% (inactive)"}, {"smiles": "CCC(C)Nc1oc(-c2ccc(COc3ccc(Cl)cc3)o2)nc1C#N", "note": "(centres undefined)", "Potency": "28.2 µM (active)"}, {"smiles": "O=C1NC[C@H](CCCCN2C[C@H](Cc3ccccc3)N(Cc3ccccc3)C(=O)C2=O)N(CCc2ccc(O)cc2)C1=O", "activity change, negative = active": "1.04% (inactive)"}, {"smiles": "Cc1cc(=O)oc2cc(OC(C)C(=O)NCCc3ccc(S(N)(=O)=O)cc3)ccc12", "note": "(centres undefined)", "activity change, negative = active": "3.63% (inactive)"}, {"smiles": "COc1ccc(/C=C2\\SC(=O)N(CCC(=O)NC3CCS(=O)(=O)C3)C2=O)cc1", "note": "(centres undefined)", "activity change, negative = active": "0.178% (inactive)"}, {"smiles": "O=C(NCc1ccccn1)[C@@H]1CCCN1C(=O)[C@@H]1CCCN1C(=O)c1ccccc1", "activity change, negative = active": "2.16% (inactive)"}, {"smiles": "COc1cncc(-c2cnc3sc(NCCc4ccccn4)nn23)c1", "activity change, negative = active": "-1.28% (inactive)"}, {"smiles": "COc1ccc(/C=C/c2ccnc3ccccc23)cc1OC", "activity change, negative = active": "-11.4% (inactive)"}, {"smiles": "C=Cc1ccc(C(=O)N2CCCC(CCC(=O)N3CCN(c4ccccn4)CC3)C2)cc1", "note": "(centres undefined)", "activity change, negative = active": "-5.05% (inactive)"}, {"smiles": "CC(=O)N1Cc2cc(C(=O)NCc3cccc(F)c3)nc(-c3cccc(C4=CCCC4)c3)c2[C@H]1CCO", "activity change, negative = active": "-3.63% (inactive)"}, {"smiles": "COc1ccc2sc(-c3ccccc3OC)c(-c3ccc(OCCN4CCCC4)cc3)c2c1", "activity change, negative = active": "-7.61% (inactive)"}, {"smiles": "CCOC(=O)NN1C(=O)c2ccccc2NC1c1ccccc1O", "note": "(centres undefined)", "Potency": "25.1 µM (active)"}, {"smiles": "CN(C)C1=C2C=CC=CC2/C(=C2/C=Cc3ccccc32)C=C1", "note": "(centres undefined)", "activity change, negative = active": "2.14% (inactive)"}, {"smiles": "c1cc(-c2ccc3[nH]ccc3c2)n2ccnc2c1", "activity change, negative = active": "4.02% (inactive)"}, {"smiles": "Cc1cccc(-c2cnc(C(O)c3cc(C)cc(C)c3)[nH]2)c1", "note": "(centres undefined)", "activity change, negative = active": "-1.64% (inactive)"}, {"smiles": "CN(C(=O)COC(=O)Cc1ccccc1[N+](=O)[O-])C1CCS(=O)(=O)C1", "note": "(centres undefined)", "activity change, negative = active": "-1.32% (inactive)"}, {"smiles": "Cc1ccc(-c2ccc(=O)n(Cc3ccc(F)cc3Cl)n2)cc1", "activity change, negative = active": "0.44% (inactive)"}, {"smiles": "NC(=O)c1ccc(Nc2ccc3nonc3c2[N+](=O)[O-])cc1", "activity change, negative = active": "0.816% (inactive)"}, {"smiles": "Cc1ccc(CN(Cc2cccnc2)C(=S)Nc2cccc(Cl)c2C)cc1", "activity change, negative = active": "-1.41% (inactive)"}, {"smiles": "O=C(NCc1ccc2c(c1)OCO2)c1cc(F)c(F)cc1Cl", "activity change, negative = active": "0.908% (inactive)"}, {"smiles": "CN(C)c1ccc(C=Nc2ccc(/C=C/c3ccnc4ccccc34)cc2)cc1", "activity change, negative = active": "-3.23% (inactive)"}, {"smiles": "CCCC(=O)N1CCC1(C)C(=O)Nc1ccc(-n2cncn2)cc1", "note": "(centres undefined)", "activity change, negative = active": "-3.69% (inactive)"}, {"smiles": "O=C(COC(=O)CNC(=O)c1ccco1)Nc1ccc(F)cc1", "Potency": "25.1 µM (active)"}, {"smiles": "Cc1nccn1-c1ccc(NC(=O)[C@H]2O[C@@H](n3cnc4c(N)ncnc43)[C@H](O)[C@@H]2O)cc1", "activity change, negative = active": "1.51% (inactive)"}, {"smiles": "CC1(C(=O)NS(=O)(=O)c2cccc(OC(F)F)c2)CCN1C(=O)C1CC1", "note": "(centres undefined)", "activity change, negative = active": "1.45% (inactive)"}, {"smiles": "COc1ccc(C(C)(O)c2nc(-c3ccc(C)c(C)c3)cs2)cc1", "note": "(centres undefined)", "activity change, negative = active": "-3.11% (inactive)"}, {"smiles": "O=C(COc1ccccc1Cl)Nc1ccc2nc(SCC(=O)N3CCCC3)sc2c1", "activity change, negative = active": "-14.3% (inactive)"}, {"smiles": "Cc1ccc(C(=O)NC(=S)NCCN2CCOCC2)cc1", "Potency": "28.2 µM (active)"}, {"smiles": "CN(C)C(=O)c1cccc(-c2cnc3c(NC=O)cc(-c4ccc(C(=O)N5CCOCC5)cc4)cn23)c1", "activity change, negative = active": "-29.9% (inactive)"}, {"smiles": "CC=CCn1c(SCCCc2ccccc2)nc2c1c(=O)[nH]c(=O)n2C", "activity change, negative = active": "-0.218% (inactive)"}, {"smiles": "OC[C@H]1O[C@@H](c2nc(-c3nc(-c4ccc(F)cc4)no3)cs2)[C@H](O)[C@@H](O)[C@H]1O", "activity change, negative = active": "-1.14% (inactive)"}, {"smiles": "C[C@@H]1CN([C@H](C)CO)C(=O)c2cc(-c3ccc(F)cc3)cnc2O[C@H]1CN(C)C(=O)c1ccc(F)cc1", "activity change, negative = active": "-3.91% (inactive)"}, {"smiles": "COc1ccc(CCNC(=O)c2nn(C)c3c2CSc2ccccc2-3)cc1OC", "activity change, negative = active": "-0.894% (inactive)"}, {"smiles": "CCOc1cc(-c2nc3cc(C)ccn3c2NCC2CCCO2)ccc1O", "note": "(centres undefined)", "Potency": "28.2 µM (active)"}, {"smiles": "Cc1ccc(C(=O)N/C(=C/C=C/c2ccccc2)C(=O)NCc2ccco2)cc1", "activity change, negative = active": "-5.07% (inactive)"}, {"smiles": "O=c1oc2ccc(C#CC3(O)CCCCC3)cc2cc1-n1cc(-c2ccsc2)nn1", "Potency": "31.6 µM (active)"}, {"smiles": "COc1ccc(S(=O)(=O)N[C@@H]2C=C[C@@H](CC(=O)N3CCc4ccccc4C3)O[C@@H]2CO)cc1", "activity change, negative = active": "0.958% (inactive)"}, {"smiles": "N#Cc1c(-c2ccc(F)cc2)nc(-c2ccccc2)[nH]c1=O", "activity change, negative = active": "-3.09% (inactive)"}, {"smiles": "Cc1ccc(-c2nc3ccc(Br)cn3c2Cc2ccccc2C(F)(F)F)cc1", "activity change, negative = active": "-24.2% (inactive)"}, {"smiles": "Cc1ccc(Cn2c(C)c3cnn(CC(=O)NCCN4CCOCC4)c(=O)c3c2C)cc1", "activity change, negative = active": "-20.6% (inactive)"}, {"smiles": "CC(C)(C)NC(=O)C(CCc1ccccc1)n1c(=O)c(-c2ccccc2)nc2ccccc21", "note": "(centres undefined)", "activity change, negative = active": "-29.6% (inactive)"}, {"smiles": "COc1cc([N+](=O)[O-])ccc1NC(=O)CN1CCCC1", "activity change, negative = active": "-1.92% (inactive)"}, {"smiles": "Cc1nc(NCc2ccccc2)c(C(N)=O)c2c1COC(C)(C)C2", "Potency": "22.4 µM (active)"}, {"smiles": "Cc1nn(CC(=O)O)c(=O)c2cc3cc(F)ccc3n12", "Potency": "28.2 µM (active)"}, {"smiles": "COc1ccc2c(c1)C(C)=CC(C)(C)N2C(=O)CNCc1ccc2c(c1)OCO2", "activity change, negative = active": "2.1% (inactive)"}, {"smiles": "O=C(O)Cc1ccc(NCc2ccccc2Cl)cc1", "Potency": "8.91 µM (active)"}, {"smiles": "NC(c1csc(NC(=O)Nc2ccccc2Oc2ccccc2)n1)c1ccccc1Cl", "note": "(centres undefined)", "activity change, negative = active": "-6.76% (inactive)"}, {"smiles": "Nc1ccc2nn(-c3ccc(Cl)cc3)nc2c1", "activity change, negative = active": "7.76% (inactive)"}, {"smiles": "Cc1cccc(C)c1Cn1c(C)c(C(=O)NCc2cccc(Cl)c2)sc1=O", "activity change, negative = active": "-3.46% (inactive)"}, {"smiles": "CC(=O)c1ccc(-c2cnc3c(NC=O)cc(-c4cccc(NS(C)(=O)=O)c4)cn23)cc1", "activity change, negative = active": "-17.7% (inactive)"}, {"smiles": "COc1ccc(-c2cn3ccc(C)cc3n2)cc1", "activity change, negative = active": "4.16% (inactive)"}, {"smiles": "CC(c1ccco1)N(C(=O)COc1ccccc1[N+](=O)[O-])c1ccccn1", "note": "(centres undefined)", "Potency": "15.8 µM (active)"}, {"smiles": "O=C1O/C(=C\\c2ccc(O)cc2)C(O)=C1c1ccc(O)cc1", "activity change, negative = active": "-2.31% (inactive)"}, {"smiles": "CC1(Oc2ccc(Cl)cc2)CCN(Cc2csc3ccccc23)C1", "note": "(centres undefined)", "activity change, negative = active": "-5.93% (inactive)"}, {"smiles": "CCOC(=O)c1cc2cc(OC)ccc2n1C1CCN(C)CC1", "activity change, negative = active": "4.63% (inactive)"}, {"smiles": "Cc1cc(NC(=O)CSCC(=O)NC(C)c2ccccc2)no1", "note": "(centres undefined)", "activity change, negative = active": "-3.37% (inactive)"}, {"smiles": "OC[C@@H]1CN(Cc2ccc(-c3ccccc3)cc2)C[C@H](n2cnc3c(NC4CCCC4)ncnc32)O1", "activity change, negative = active": "-2.78% (inactive)"}]}]}
